# Results from PubChem BioAssay AID504803 (The Scripps Research Institute Molecular Screening Center, 2011).
# About 1,700 (0.5%) of roughly 340,000 compounds were called active. No stated cut-off is given here; in the data, active means inhibition above about 36%; inactive means the rest. Only a selection was taken, and actives are over-represented in it overall.
# Molecular target: Serine protease HTRA1 (Homo sapiens) (UniProt Q92743)
# Test: HTRA1 serine protease inhibitors, primary screen, biochemical, fluorescence polarization, HTS (AID 504803);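 further: 0% = enzyme with DMSO and 100% = wells lacking enzyme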
# Settings: recombinant HTRA1, FP-rhodamine activity-based probe, at 5.96 µM, stronger effect = higher value
# Sequence of Serine protease HTRA1 (Homo sapiens) (Q92743 whole entry, looked up): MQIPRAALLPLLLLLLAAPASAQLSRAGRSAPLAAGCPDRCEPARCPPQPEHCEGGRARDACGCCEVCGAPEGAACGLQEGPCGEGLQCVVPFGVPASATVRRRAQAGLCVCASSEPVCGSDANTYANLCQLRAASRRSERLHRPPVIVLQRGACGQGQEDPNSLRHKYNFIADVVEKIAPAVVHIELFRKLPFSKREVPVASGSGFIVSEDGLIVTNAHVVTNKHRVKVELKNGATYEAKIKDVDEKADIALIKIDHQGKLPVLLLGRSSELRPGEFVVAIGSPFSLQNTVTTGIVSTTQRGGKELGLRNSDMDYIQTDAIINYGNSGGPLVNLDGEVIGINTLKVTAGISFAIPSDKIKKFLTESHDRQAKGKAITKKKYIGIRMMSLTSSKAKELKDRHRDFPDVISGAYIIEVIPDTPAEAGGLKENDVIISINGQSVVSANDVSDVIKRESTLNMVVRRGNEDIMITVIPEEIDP
row,SMILES,inhibition
1,O=C(N/N=C/c1cccnc1)c1cc2ccccc2cc1O,41% (active)
2,O=C(C[C@H]1C[C@H]2c3cc(NS(=O)(=O)c4ccc(F)cc4)ccc3O[C@H]2[C@H](CO)O1)NCc1cc(F)ccc1F,-9.74% (inactive)
3,CC(=O)N1CCN(c2ccc(NCc3ccc(C(C)C)cc3)cc2)CC1,59.2% (active)
4,C[C@@H]1CN([C@@H](C)CO)S(=O)(=O)c2ccc(-c3ccc(C(=O)N(C)C)cc3)cc2O[C@@H]1CN(C)Cc1ccccc1C(=O)O,-0.74% (inactive)
5,CCc1nc2c(=O)[nH]cnc2o1,5.91% (inactive)
6,COc1ccccc1-c1n[nH]nc1C1=CC(=O)CC(C)(C)C1,3.87% (inactive)
7,COc1ccc(-c2ccc(CN3C(CC(C)C)C(=O)N(Cc4cn(CC5CCCCC5)nn4)CCS3(=O)=O)cc2)cc1 (stereo not drawn),-45.1% (inactive)
8,CC(C)C1N=C2c3ccccc3N=C(SCC(=O)c3ccc(O)c(O)c3)N2C1=O (stereo not drawn),59.3% (active)
9,O=C(NCCc1cccc(F)c1)C1CC(O)CN1C(=O)Nc1ccccc1 (stereo not drawn),0.16% (inactive)
10,C[C@H]1CN([C@@H](C)CO)C(=O)CCCn2cc(nn2)CO[C@@H]1CN(C)S(=O)(=O)c1cccs1,4.51% (inactive)
11,O=C(CSC1=Nc2ccccc2C2=NC(c3ccccc3)C(=O)N12)NCC1CCCO1 (stereo not drawn),5.98% (inactive)
12,C[C@@H]1CN([C@H](C)CO)C(=O)CCCn2cc(nn2)CO[C@H]1CN(C)S(=O)(=O)c1ccc(Oc2ccccc2)nc1,5.67% (inactive)
13,COc1ncnc2c1ncn2CCCNCCN1CCOCC1,0.71% (inactive)
14,CCN(CC)c1ccc(/C=N/Nc2nc(C)cc(C)n2)c(O)c1,63.8% (active)
15,COc1cc(C(=O)OCCCN2CCOCC2)cc(OC)c1OC,-2.46% (inactive)
16,O=C(C1CCCO1)N1CCN(C(=O)C23CC4CC(CC(C4)C2)C3)CC1 (stereo not drawn),9.09% (inactive)
17,C=CCOc1ccccc1CNn1c(C)n[nH]c1=S,3.58% (inactive)
18,CC1(c2cccc(N)c2)OCCO1,4.7% (inactive)
19,O=C1c2ccccc2C(=O)c2c1cccc2N1CCN(Cc2ccccc2)CC1,62% (active)
20,Cc1ccc(Nc2nc(Cl)c(C=O)s2)cc1,-8.62% (inactive)
21,COc1ccc(OC)c(-c2csc(NC(=O)C3=NNC(=O)CC3)n2)c1,-2.91% (inactive)
22,O=C(NCc1ccccc1)C1CNCC(C(=O)NCc2ccccc2)C1 (stereo not drawn),0.67% (inactive)

row,SMILES,inhibition
1,Cc1ccc(NC(=O)CCNC(=O)c2ccc([N+](=O)[O-])cc2)cc1S(=O)(=O)N1CCOCC1,3.34% (inactive)
2,COc1ccc(-c2cc(C(=O)N/N=C/c3cccnc3)c3ccccc3n2)c(OC)c1,-18% (inactive)
3,COc1ccc(CNC(=O)/C(C#N)=C/c2cccc(OC)c2OC)cc1,-5.58% (inactive)
4,Cc1[nH]c2ccccc2c1C(=O)C(=O)NCc1nnnn1-c1cccc(F)c1,7.28% (inactive)
5,S=C(NCc1ccco1)NCc1ccccc1Cl,-12.8% (inactive)
6,COCOCCn1cc(CN2CCS(=O)(=O)N(Cc3ccc(-c4cccc(N(C)C)c4)cc3)C(CC(C)C)C2=O)nn1 (stereo not drawn),1.08% (inactive)
7,O=C(Cc1ccc(Cl)cc1)NC(=S)Nc1ccccc1O,-31.1% (inactive)
8,C#CCN(C[C@@H]1[C@@H](OC(=O)NC2CC2)[C@@H](OC(=O)NC2CC2)Cn2c(=O)ccc(=O)n21)S(=O)(=O)c1ccc(C)cc1,-1.46% (inactive)
9,CN(Cc1c(F)cccc1Cl)C(=O)COC(=O)Cn1cnc2ccccc2c1=O,2.48% (inactive)
10,CCN1CCN(C(c2cccnc2)c2cc(Cl)c3cccnc3c2O)CC1 (stereo not drawn),42% (active)
11,NC(=S)NN=Cc1ccc(OC(=O)COc2cc(Cl)c(Cl)cc2Cl)cn1,-2.79% (inactive)
12,CC1(C)CC(=O)C=C(c2ccccc2CO)C1=O,-3.27% (inactive)
13,C[C@@H]1CCCCO[C@H](CN(C)Cc2ccccc2)[C@@H](C)CN([C@H](C)CO)C(=O)c2cc(NS(=O)(=O)c3ccc(Cl)cc3)ccc2O1,-17.9% (inactive)
14,COc1ccc(CN2C(=O)C(CC(=O)NC3CCCCC3)CC(C(=O)N3CCOCC3)=C2C)cc1 (stereo not drawn),9.07% (inactive)
15,Cc1cc2c3ccccc3[nH]c(=O)n2n1,-0.09% (inactive)
16,COc1c(O)cc2oc(-c3ccc(O)c(O)c3)cc(=O)c2c1O,25.7% (inactive)
17,CC(C)c1ccc(C=NNc2ccc([N+](=O)[O-])cn2)cc1,-18.3% (inactive)
18,Cc1ccc(-c2ccc(CN3C(C)C(=O)N(Cc4cn(CCC5OCCCO5)nn4)CCS3(=O)=O)cc2)cc1 (stereo not drawn),-6.77% (inactive)
19,Cc1c(CC(=O)N2CCN(C(=O)C3COc4ccccc4O3)CC2)c(=O)oc2c(O)c(O)ccc12 (stereo not drawn),51.5% (active)
20,C[C@@H]1CN([C@H](C)CO)C(=O)CCCn2nncc2CO[C@@H]1CN(C)S(=O)(=O)c1cccc(C#N)c1,4.09% (inactive)
21,COc1cc(C)cc(CN2CCC(Cc3ccccc3)CC2)c1O,4.82% (inactive)
22,Clc1ccc(CSc2nnc3c(n2)[nH]c2ccccc23)cc1,-20.7% (inactive)

row,SMILES,inhibition
1,O=C(OCc1ccccc1)N1CCC2CC1c1ccc(-c3ccc4c(c3)OCO4)cc12 (stereo not drawn),-25% (inactive)
2,COc1cc2c(cc1OC)C(c1ccccc1Br)NC(=O)C2 (stereo not drawn),-6.31% (inactive)
3,CCCCN1C(=O)C(CC(=O)NCc2cccs2)CC(C(=O)N2CCOCC2)=C1C (stereo not drawn),1.73% (inactive)
4,O=C1[C@H]2[C@@H](c3ccc(C(F)(F)F)cc3)N[C@]3(CCCN(Cc4ccc(Br)cc4)C3=O)[C@H]2C(=O)N1Cc1ccccc1,-35.1% (inactive)
5,O=C1OCCC1=COCCCCOC=C1CCOC1=O,-3.04% (inactive)
6,COc1ccc(NS(=O)(=O)c2cc(NC(=O)COc3ccccc3F)ccc2OC)cc1,-13.3% (inactive)
7,COc1ccc(C(=O)Nc2cccc(/C=C(/CCC(=O)O)c3nc4ccccc4s3)c2)cc1,-96.2% (inactive)
8,Cc1ccc(CCNC(=O)CN2C(=O)CSc3ccc(S(=O)(=O)N4CCOCC4)cc32)cc1,-3.89% (inactive)
9,C[C@@H]1CN([C@H](C)CO)C(=O)CCCn2nncc2CO[C@@H]1CN(C)C(=O)OCc1ccccc1,-3.03% (inactive)
10,CCN1C(=O)[C@H]2[C@@H](c3ccccc3)N[C@]3(CCCN(Cc4ccc(C)cc4)C3=O)[C@H]2C1=O,-0.19% (inactive)
11,Brc1ccccc1C1Nc2cccc3cccc(c23)N1,59.2% (active)
12,CC(=N\NC(=O)c1cc(Br)ccc1O)/C(=N/O)C(=O)Nc1ccccc1,46.1% (active)
13,COc1ccc(NC(=O)COC(=O)C2COc3ccccc3O2)cc1 (stereo not drawn),-2.75% (inactive)
14,Cc1cc([N+](=O)[O-])ccc1NS(=O)(=O)c1ccccc1,-0.9% (inactive)
15,COc1cccc(NC(=O)CN(C)C(=O)c2cc(Cl)nc3ccccc23)c1,0.82% (inactive)
16,CC(C)CC1C(=O)N(Cc2cn(Cc3ccco3)nn2)CCS(=O)(=O)N1Cc1ccc(-c2ccc(Cl)c(Cl)c2)cc1 (stereo not drawn),-109% (inactive)
17,O=C1[C@H]2[C@@H](c3ccc(C(F)(F)F)cc3)N[C@]3(CCCN(Cc4ccc(Cl)cc4)C3=O)[C@H]2C(=O)N1Cc1ccccc1,-39.5% (inactive)
18,CCN(CC)S(=O)(=O)c1ccc(N2CCOCC2)c(NC(=O)C2COc3ccccc3O2)c1 (stereo not drawn),-9.82% (inactive)
19,CCCn1c(C)cc(-c2csc(NC(=O)CCc3nc4ccccc4c(=O)[nH]3)n2)c1C,-3.91% (inactive)
20,COc1cccc(/C=N/Nc2ccc(S(=O)(=O)Nc3ccccc3C(=O)O)cc2[N+](=O)[O-])c1O,40.5% (active)
21,COc1cccc2sc(NNC(=O)c3nc4ccccc4s3)nc12,39.4% (active)
22,Cn1c(SCC(=O)N/N=C/c2ccc(O)c(O)c2)nc2ccccc21,41.2% (active)

row,SMILES,inhibition
1,CC(C)=C1SC(N2CCN(c3cccc(C)c3)CC2)=NC1=O,-3.36% (inactive)
2,NC1=CC(=O)C(=O)c2cccnc21,38.3% (active)
3,Nc1nonc1-n1nnc(C(=O)N/N=C/c2c[nH]c3ccccc23)c1-c1ccccc1,-3.11% (inactive)
4,C[C@@H]1CN([C@H](C)CO)S(=O)(=O)c2ccc(C#C[C@@H](C)O)cc2O[C@@H]1CN(C)Cc1ccc(-c2ccccc2)cc1,-54% (inactive)
5,COc1ccc(Cl)cc1S(=O)(=O)N1CCN(CC(=O)C(C)(C)C)CC1,4.3% (inactive)
6,Cc1cc(Nc2ccccc2)n(C(=O)c2ccc(N)cc2)n1,-10.8% (inactive)
7,N#Cc1ccsc1NC(=O)CN1CCN(S(=O)(=O)c2cc(Cl)ccc2Cl)CC1,-36.8% (inactive)
8,COc1cccc2cc(-c3cc(=O)oc4cc(C)c(O)cc34)oc12,-8.58% (inactive)
9,c1ccc(CNCc2ccc(CNCc3ccccc3)cc2)cc1,2.32% (inactive)
10,CC(=O)Oc1cccc(N2C(=O)CC(Nc3ccc(N4CCOCC4)cc3)C2=O)c1 (stereo not drawn),51.5% (active)
11,N#Cc1ccc(OCC(=O)Nc2nc(-c3ccccn3)cs2)cc1,19.1% (inactive)
12,COc1ccc(NC(=O)N(C)C[C@H]2Oc3ncc(C#C[C@@H](C)O)cc3C(=O)N([C@H](C)CO)C[C@H]2C)cc1,6% (inactive)
13,Oc1ccc2ccccc2c1N=Nc1nccs1,44.7% (active)
14,CCCCCCNC(=O)O[C@H]1CN(C(=O)OC(C)C)N(C(=O)OC(C)C)[C@@H]2CN(S(=O)(=O)c3ccc(C)cc3)C[C@]12O,-18.8% (inactive)
15,Cn1nc(N)c2ncc(C(Cl)(Cl)Cl)nc21,-0.52% (inactive)
16,CC(=O)Nc1ccc(S(=O)(=O)N2CCCC2C(=O)O)cc1 (stereo not drawn),2% (inactive)
17,CC(=O)Nc1ccc(S(=O)(=O)Nc2ccc(N3CCCCC3)cc2)cc1,52.4% (active)
18,CCC(CO)Oc1cc(NC(=O)c2ccc(Cl)cc2)c2ncn(C(C)C)c2c1 (stereo not drawn),6.4% (inactive)
19,O=C1CSC(=S)N1/N=C/c1ccc(O)c([N+](=O)[O-])c1,13.7% (inactive)
20,NC(=O)NC(=O)C(OC(=O)CCNS(=O)(=O)c1ccccc1)c1ccccc1 (stereo not drawn),36.7% (active)
21,COCCn1c(SCC(=O)Nc2ccc(F)cc2F)nc2c(c1=O)SCC2,-1.19% (inactive)
22,Cc1ccc(/C=N/NC(=S)NC2CCCCC2)o1,5.44% (inactive)
